Test results: PubChem BioAssay AID1209 (Sanford-Burnham Center for Chemical Genomics, 2008)
About 810 (0.43%) of roughly 190,000 compounds were called active. Rule as the data show it: active = inhibition above about 50%; inactive = the rest. Only a selection was taken, and actives are over-represented in it overall.

What follows are molecules tested against Mannose-6-phosphate isomerase (Homo sapiens) (UniProt P34949) (assay: inhibitors of human PMI, primary screen, biochemical, fluorescence intensity, coupled assay (AID 1209;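 also: plate controls were DMSO vehicle for no effect and wells lacking substrate for full effect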)). Conditions: purified PMI enzyme, at 20 µM, hits give high values.
Mannose-6-phosphate isomerase (Homo sapiens), sequence (P34949 whole entry, looked up): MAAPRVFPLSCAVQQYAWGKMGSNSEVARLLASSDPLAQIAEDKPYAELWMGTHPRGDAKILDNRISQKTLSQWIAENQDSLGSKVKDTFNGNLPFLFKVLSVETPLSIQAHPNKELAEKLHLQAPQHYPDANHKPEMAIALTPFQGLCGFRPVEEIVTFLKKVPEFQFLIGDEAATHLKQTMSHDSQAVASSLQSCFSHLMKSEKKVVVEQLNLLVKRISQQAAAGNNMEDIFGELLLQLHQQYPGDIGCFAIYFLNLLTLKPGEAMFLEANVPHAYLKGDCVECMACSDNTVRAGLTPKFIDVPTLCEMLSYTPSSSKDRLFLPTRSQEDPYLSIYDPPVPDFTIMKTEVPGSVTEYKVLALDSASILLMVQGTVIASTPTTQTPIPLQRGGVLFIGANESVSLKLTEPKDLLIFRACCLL

inhibition, active:
CC(=O)N1c2ccccc2C2(O)N=C(C)SC12 (configuration not stated) 60.3%, COc1ccc(/C=C(\C#N)C(=O)OCCNC(=O)c2ccncc2)cc1 67.7%, COC1=C(N)C(=O)c2nc(-c3nc(C(=O)O)c(C)c(-c4ccc(OC)c(OC)c4O)c3N)ccc2C1=O 56%, Cc1nc2c(C(=O)NCCc3ccccc3)c[nH]n2c(=O)c1Cl 60.3%, COCc1[nH]nc2c1C(c1cc(OC)c(O)c(OC)c1)C(C#N)=C(N)O2 (configuration not stated) 53.8%, N#Cc1c(NCCCO)nc(NCc2ccccc2)c2c1CCN(Cc1ccccc1)C2 56.3%, CC1(C)CC(N2CCCC2)=CC(=[N+]2CCCCCC2)C1 62.8%, Cc1c(N=C2C=C(Br)C(=O)C(Br)=C2)c(=O)n(-c2ccccc2)n1C 64.3%, Oc1c(Cl)cc(Cl)c2c1NCCC2 61.2%, CCOCC(=O)Nc1nc2ccc(C)cc2s1 110%, COc1ccc(/C=N/NC(=O)c2nn(-c3ccc(Cl)cc3)c(=O)c3c(N)scc23)cc1 50.7%, O=c1c(O[C@@H]2O[C@H](CO)[C@H](O)[C@H](O)[C@H]2O)c(-c2ccc(O)c(O)c2)oc2cc(O)cc(O)c12 61.3%, CN(C)c1ccc(/C=N/Nc2cc(N3CCOCC3)nc(N3CCOCC3)n2)cc1 73.3%, COc1ccc(-c2ccc(C(=O)O)o2)c([N+](=O)[O-])c1 73.7%, NNC(=O)c1cc(O)c(O)c(O)c1 51.2%, COc1ccc(OC)c(C2CC(=O)N3CN(c4ccccc4F)CSC3=C2C#N)c1 (configuration not stated) 57.3%, CC1=CC(C)(C)Nc2ccc(OC(=O)CN3C(=O)c4cccc5cccc(c45)C3=O)cc21 53.4%, Cc1ccc(-c2nc(N)s[n+]2-c2ccccc2)cc1 106%, CCOCCCNC(=O)CCC(=O)NNc1nc2ccccc2c2nc(C)nn12 57.5%

inhibition, inactive:
O=C(CCNc1ccc(Br)cc1)c1cccc([N+](=O)[O-])c1 36%, Cc1onc(-c2ccccc2Cl)c1C(=O)NC(=S)NCCc1ccccc1 11.7%, CCCCOc1ccc(C(=O)N/N=C/c2ccc(OCCN3CCCCC3)c(OC)c2)cc1 5.7%, COc1cccc(NC(=O)c2cc(-c3cccnc3)nc3c(Cl)cccc23)c1 1.6%, Cc1ccc(-c2nn(CC(=O)NCc3ccccn3)c(=O)c3ccccc23)cc1S(=O)(=O)N(C)C -28.3%, Cc1ccc(N=c2sc(C)c(C)n2C)cc1 -13%, CCn1c(SCc2nc3ccccc3[nH]2)nnc1-c1ccc(OC)cc1 6.6%, NC(=O)COC(=O)c1c2c(nc3ccccc13)CCCC2 -8.6%, COC(=O)c1cc(=O)nc2sc(-c3ccccc3)nn12 -2.3%, CCOC(=O)c1c(NCc2ccccc2)n[nH]c1C 13.3%, O=C(CSc1nnc2ccccn12)NNC(=O)c1ccccc1 -2.1%, O=c1c(Cc2ccc(F)cc2)c(O)ccn1CCCn1ccnc1 3%, O=S(=O)(c1ccc(NC(=S)NCc2ccco2)cc1)N1CCCC1 8.9%, Cc1cc(C)n2nc(SCCOc3ccccc3F)nc2n1 -4.9%, O=C(CCN1CCOCC1)c1ccccc1 -1.6%, CN(C)S(=O)(=O)c1cccc(N2C(=O)CC3(CCCCC3)CC2=O)c1 2%, CC(=O)N1c2ccccc2C(C)(C)C2CCC(C)CC21 (configuration not stated) 0.8%, Cc1ccc(-c2n[nH]c(=S)n2/N=C/c2ccncc2)cc1 -12%, COc1ccc(N=C2SC(C(=O)N3CCN(c4ccccc4)CC3)CC(=O)N2C)cc1 (configuration not stated) 5%, Nc1nnc(SCCOc2ccccc2)s1 1.7%, CC(C)[C@H](NC(=O)c1ccccc1)C(=O)OCC(=O)N1CCN(C(=O)c2ccco2)CC1 -11.4%, O=C(NC1CCCC1)c1ccc(CS(=O)(=O)c2ccc(Br)cc2)o1 -7%, Oc1cccc(/C=N/N(Cc2ccccc2)c2ccccc2)c1 10%, O=C(NCCc1c[nH]c2ccccc12)C(=O)NCC1OCCCN1S(=O)(=O)c1cccs1 (configuration not stated) 5.3%, Cc1ccc(NC(=O)CSc2nnc(-c3ccncc3)n2C)cc1S(=O)(=O)N1CCOCC1 -7.6%, Cc1cc(NC(=O)CSc2nnc(NC(=O)C3CC(=O)N(c4ccccc4)C3)s2)no1 (configuration not stated) -9.8%, COC(=O)c1nc2ccc(N3CCOCC3)cc2c(C)c1C(=O)OC 23.5%, CC1=C(C(=O)Nc2ccccc2)C(c2cccc([N+](=O)[O-])c2)Nc2nc3ccccc3n21 (configuration not stated) 6.9%, Cc1snc(SCC(=O)c2ccc(F)cc2)c1C#N -11.6%, COC(=O)c1ccc(NC(=S)NCCCN2CCCC2=O)cc1 -0.7%, O=S(=O)(NC1=NCCC1)c1cccc(NC(=S)NCCc2ccccc2)c1 2.3%, Cc1c(N=CC=Nc2c(C)n(C)n(-c3ccccc3)c2=O)c(=O)n(-c2ccccc2)n1C -0.3%, O=C(NCc1ccncc1)Nc1cc(Cl)ccc1Cl 8.5%, COc1ccc(C2(O)CCN(C(=O)c3c(F)cccc3F)CC2)cc1 2.8%, S=C(NCCCn1ccnc1)Nc1ccc(Cl)cc1Cl 5.5%, Cn1c(C(C#N)C(=O)Cc2cccc3ccccc23)nc2ccccc21 (configuration not stated) -7.2%, CN(C)Cc1c(O)ccc2c3c(c(=O)oc12)CCCCC3 -0.4%, COc1cc(CNc2ccc(N3CCN(C(C)=O)CC3)cc2)ccc1OCc1ccccc1 20%, CCN(CC)CCNC(=S)Nc1ccc(F)cc1 -2.1%, O=C(CC1C(=O)NC2CCCCC2N1C(=O)c1ccc(F)cc1)Nc1ccccc1 (configuration not stated) 0.9%, COc1c(/C=N/Nc2ccc([N+](=O)[O-])cc2[N+](=O)[O-])c(C)nn1-c1ccccc1 8.9%, Cc1cc(-c2ccc(N3C(=O)CCC3=O)c(C)c2)ccc1N1C(=O)CCC1=O 1.5%, Clc1ccccc1Sc1cnc2ccccc2n1 0.9%, O=C(NCCCn1ccnc1)c1cc(-c2ccc(Br)cc2)on1 -3.5%, CN1CCN(Cc2cc(Cl)c3cccnc3c2OC(=O)c2cccs2)CC1 15.8%, O=C(CN1C(=O)C2C3C=CC(C3)C2C1=O)Nc1ccc(F)cc1 (configuration not stated) 0.9%, CCCNS(=O)(=O)c1ccc(OCC(=O)Nc2ccccc2F)cc1 -1.4%, COC(=O)CN(c1ccc(Cl)cc1C)S(C)(=O)=O 1.2%, O=C(NCc1ccccc1)NCC12CC3CC(CC(C3)C1)C2 1.8%, O=c1c2ccccc2nc2c3ccccc3c(NCc3cccnc3)nn12 6.3%, Cc1cc2nn(-c3cccc4ccccc34)nc2cc1NC(=O)c1cccs1 12.3%, CN1CCN(C(=O)c2cnn3c(C(F)F)cc(C4CC4)nc23)CC1 9.1%, CCN(CC)C(=O)c1ccc(/C=C/c2c[nH]c3ccccc23)[n+](C)c1 8.9%, O=C(N/N=C/c1ccccc1C(=O)O)C(=O)N1CCCCC1 2.7%, COc1ccc(NC(=O)/C=C/c2ccc(OC)c(OC)c2)cn1 -4.6%, O=C(COC(=O)C(Cc1ccccc1)NC(=O)c1ccccc1)c1ccccc1 (configuration not stated) 6.8%, CCc1ccccc1NC1c2ccccc2C(=O)N1c1cc(C)ccn1 (configuration not stated) -2.8%, Cc1ccc(S(=O)(=O)N2CCN(C(=O)/C=C/c3ccco3)CC2)cc1 26%, COC(=O)c1ccc(Sc2ccc(F)cc2)c(N)c1 11.4%, CCc1ccc(NC(=S)/N=C(\N)Nc2nc(C)c3cc(CC)ccc3n2)cc1 11.4%, CNC(=O)c1nn(-c2ccc(Cl)cc2)ccc1=O 6.2%, Cc1ccc(N2CCN(CC(=O)Nc3c(C(=O)C4CC4)oc4ccccc34)CC2)cc1 -11.1%, CCOC(=O)c1sc(N)c(C(=O)Nc2ccccc2)c1C 44.4%, CCOc1ccc(NC(=O)NC(C)CC)cc1 (configuration not stated) -3.9%, CCN(CC(=O)NCCc1ccc(S(N)(=O)=O)cc1)Cc1nc2cc(OC)c(OC)cc2c(=O)[nH]1 -4.3%, C=CCn1c(C)cc(C(=O)Cn2nc(C(=O)O)c3ccccc3c2=O)c1C 0.5%, COc1ccc(-c2oc3cc(OC)c(O)c(OC)c3c(=O)c2OC)cc1O 3.4%, CN1C(=O)/C(=C/C=C2\SCCN2C)N(C)C1=S 45.3%, Cc1ccc(S(=O)(=O)N(C)C)cc1NC(=S)Nc1ccc2[nH]c(=O)[nH]c2c1 44.5%, C=CCNC(=S)Nc1ccc(Cl)c(S(=O)(=O)N2CCOCC2)c1 -6.8%, Cc1nc2ccc(NC(=S)NCCCO)cc2nc1C -27.3%, CC1(C)CC(=O)c2c(oc3cc(O)c(O)cc23)C1 47.6%, O=C1CSC(=Nc2ccccc2)N1Cc1ccccc1 6.4%, Cc1cc(C)nc(SCC(=O)c2ccc([N+](=O)[O-])cc2)n1 -11.2%, CCSc1nnc2nc(C)cc(C)n12 7.6%, CC(C)(Cc1ccc(O)cc1)NC(=O)CC(=O)N=Nc1c(O)[nH]c2ccc(Br)cc12 1.3%, O=[N+]([O-])c1cc(/C=N/NC(=S)Nc2ccccc2Cl)ccc1Cl -6.9%, CCOc1ccc(OCC)c(NC(=O)CN2CCN(c3cccc(C)c3)CC2)c1 16.7%, COC(=O)c1ccc(-n2c(C)cc(C(=O)COC(=O)CC3Sc4ccccc4NC3=O)c2C)cc1 (configuration not stated) 3.1%, COc1ccc(CCN2CC(C#N)=C3c4cc(OC)c(OC)cc4CCN3C2)cc1OC 18.8%, O=C(CSc1nccc(=O)[nH]1)Nc1ccc(F)c(Cl)c1 1.7%, COC(=O)c1ccccc1NC(=O)c1ccc(-c2ccccc2F)o1 -1.4%, COc1cc(NC(C(=O)Nc2cccc(C(C)=O)c2)c2ccccc2)cc(OC)c1OC (configuration not stated) 16.5%
